GRIN3A LBD mod – NR3A (human) ligand-binding domain modulation. hit rate 2.5% among 340,000. AID 1259313. Tm shift relative to glycine control, % at 25 µM. NR3A LBD differential scanning fluorimetry, Tm shift; 0% = protein alone, 100% = glycine-bound protein;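 active = melting temperature shift of at least 10% of the positive control shift, at one fixed dose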
FAS TE block – inhibitors of human fatty acid synthase thioesterase domain | recombinant FAS-TE, OMFH fluorogenic substrate, fluorescence endpoint | inhibition, % at 15 µM | hit rate 0.67% among 360,000;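 active = compounds whose normalised, plate-corrected inhibition of enzyme fluorescence in the single-dose primary screen is 50% or more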;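 note: 0% = DMSO with enzyme and 100% = substrate without enzyme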
MPTP block – inhibitors of mitochondrial permeability transition pore. isolated mouse mitochondria, Ca2+ swelling absorbance, 30 min. inhibition, % at 10 µM. hit rate 1.4% among 360,000. AID 602449;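 active = inhibition of 50% or more, scaled per plate between neutral and stimulator controls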;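 note: 0% = DMSO wells given calcium and 100% = 1 mM EGTA wells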
Myeloid diff 2 – compounds promoting myeloid differentiation. ER-HoxA9 myeloid progenitors, lysozyme-GFP differentiation, flow cytometry. calls only at 10 µM. hit rate 1% among 360,000;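 active = normalized GFP-positive differentiation at or above the plate's own cutoff, the solvent-only control mean plus 3 SD; inconclusive = no clear call, values can overlap the other calls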;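 note: cells exposed to compound for four days before flow analysis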
rCAG RNA binder – r(CAG) repeat RNA binding. TO-PRO-1 dye displacement fluorescence. inhibition, % at 3 µM. hit rate 1.3% among 370,000;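 active = inhibition above the plate cutoff, the mean of all test compounds on that plate plus 3 SD, cut at about 35% in these data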;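 note: 0% = DMSO alone and 100% = 100 µM mitoxantrone as full dye displacement; higher means more dye released from RNA so lower well fluorescence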
* hit, by the source's call; i = inactive; u = inconclusive; x = no result given; + = active, no number. Shown are actives, neighbours in structure and some others; about 5.7% of the full set was active somewhere.

SMILES	GRIN3A LBD mod	FAS TE block	MPTP block	Myeloid diff 2	rCAG RNA binder
Cc1cc(Br)cn2c(Cc3ccccc3C(F)(F)F)c(-c3cccc(Cl)c3)nc12	x	x	x	x	10.9
Cc1cccc(C(=O)NCC(=O)Nc2ccc(S(=O)(=O)Nc3nc(C)cc(C)n3)cc2)c1	-3.7	-6.2	-0.7	i	7.5
Cc1cccc(S(=O)(=O)Nc2ccc(S(=O)(=O)Nc3nccs3)cc2)c1	-1.1	-2.3	-2.0	i	5.6
O=C(CCN1C(=O)/C(=C\c2cccs2)SC1=S)Nc1nccs1	-7.9	-15.2	0.9	i	3.0
Cc1ccsc1/C=N/NC(=O)c1c[nH]c2ccccc12	15.1*	6.7	-0.1	i	5.0
CC(CCN1CCC(C(O)(c2ccccc2)c2ccccc2)CC1)Oc1cccc(Br)c1 (stereo not given)	x	x	x	x	4.9
COc1ccc2ncc(S(=O)(=O)c3ccccc3)c(N3CCC4(CC3)OCCO4)c2c1	0.1	43.2	2.0	i	-3.9
N#C/C(=C\c1ccc(-c2ccc(Br)cc2)o1)C(=O)NCCc1c[nH]c2ccccc12	27.0*	46.5	2.9	i	19.4
Nc1nonc1-n1nnc(C(=O)N/N=C/c2ccccc2Cl)c1CSc1ccccc1	30.4*	28.3	22.6	i	4.5
FC(F)(F)c1cc(C(F)(F)F)n2nc(-c3sccc3-n3cccc3)cc2n1	-1.3	30.0	-3.9	+	-0.4
COc1ccccc1N(C(C)=O)c1nc(C)cc(C)c1C#N	18.7*	-2.7	-1.9	i	-5.0
C=CCN1[C@H](C)[C@H](c2ccccc2)Oc2cc(Br)ccc2S1(=O)=O	x	x	x	x	5.2
CCOC(=O)N1CCN(C(=O)COC(=O)C2CCN(S(=O)(=O)c3ccc(C)c(C)c3)CC2)CC1	1.7	-3.1	-0.6	i	-4.1
COc1ccc(C2(C(=O)O)CCCC2)cc1	11.2*	-7.1	-1.8	i	2.9
COc1ccc(CC(=O)Nc2ccccc2C(F)(F)F)cc1S(=O)(=O)N1CCOCC1	x	-7.6	0.3	i	3.1
Cc1cc(C)c(CN2CCN(C(=O)Cn3cc(C)c(=O)[nH]c3=O)CC2)c(C)c1	x	x	x	x	3.3
Nc1cc2c(cc1N)-c1ccccc1C2	5.4	5.0	2.1	+	10.3
Cc1ccc(N=Cc2nc(-c3ccc(C)cc3)oc2O)cc1	-1.3	-4.1	0.0	i	2.1
COc1ccccc1CNCC(O)(c1ccc(Cl)cc1)c1ccc(Cl)cc1	-3.1	31.6	-0.7	+	-4.5
Cc1ccc(S(=O)(=O)c2cnc3cc(C)nn3c2N)cc1	0.8	1.2	-0.6	i	1.5
CC(C)Oc1cc(NC(=O)CS(=O)CC(=O)Nc2cccc(C(F)(F)F)c2)c(Cl)cc1Cl (stereo not given)	26.0*	28.8	15.6	i	3.7
COc1ccc(CCNC(=O)C/C(C)=N/NC(=O)C23CC4CC(CC(C4)C2)C3)cc1OC	29.9*	-12.3	-0.1	i	4.3
COc1ccc(-n2cnc3ccccc3c2=O)c([N+](=O)[O-])c1	0.9	3.4	-2.6	i	0.3
COc1cccc(/C=N/NC(=O)c2c(-c3ccccc3)noc2C)c1O	-2.7	4.5	-1.3	+	4.2
COC(=O)C1=C(C)N(C)C(=NCc2cccc(C(F)(F)F)c2)NC1c1ccccc1 (stereo not given)	x	x	x	x	5.2
SMILES	GRIN3A LBD mod	FAS TE block	MPTP block	Myeloid diff 2	rCAG RNA binder
COc1ccc(N[C@@H]2CCN3C(=O)c4ccccc4[C@@H]3C[C@H]2O)cc1	4.7	-6.8	-1.1	i	3.4
Cc1ccc(CNC(=O)Cc2noc3ccccc23)cc1	0.1	3.2	0.3	i	-0.6
CC1(C)CC(=O)C=C(c2ccccc2F)C1=O	x	x	x	x	3.8
Cc1ccccc1NC(=O)COC(=O)c1ccc(S(=O)(=O)N2CCCCCC2)cc1	4.7	-2.4	-1.0	i	1.9
COc1cc(/C=N/Nc2snc(SC)c2C#N)ccc1O	19.7*	-6.0	2.3	i	27.7
COc1ccc(-c2cc(O)cc(O)c2)cc1	10.8*	-6.5	-1.0	i	5.1
CCc1nnc(NC(=O)CSc2nc(-c3ccccc3)cc(-c3ccc(F)cc3)c2C#N)s1	-0.8	-7.6	4.6	i	4.2
COc1cc(C(C[N+](=O)[O-])c2c(C)[nH]c3ccccc23)cc(OC)c1OC (stereo not given)	2.0	3.2	2.1	i	0.0
CN(C)c1ccc(Cc2cc3c(O)ccc(O)c3cc(Cc3ccc(N(C)C)cc3)c2=O)cc1	-30.1	9.0	3.4	i	76.1*
COc1ccc(C2NCCc3c2[nH]c2ccccc32)cc1COc1ccc(F)cc1 (stereo not given)	-3.6	15.6	1.3	+	16.6
COCc1cc(N2CCN(C(=O)OC(C)(C)C)C[C@@H]2C)ccc1N1CC[C@@H](O)C1	x	x	x	x	11.1
CC1=C(/C=C/C(C)=C/C=C/C(C)=C\C(=O)O)C(C)(C)CCC1	2.8	x	-0.2	i	12.6
COc1ccc(C(=O)/C=C/c2ccc(N(C)C)cc2)c(OC)c1	0.5	1.4	2.5	+	-50.9
Cc1ccc(-n2c(SC/C=C/c3ccccc3)nnc2-c2ccco2)cc1	x	x	x	x	-0.4
Cc1cc(C)nc(SCC(=O)c2ccc(O)c(O)c2)n1	2.1	-8.6	-0.2	i	9.5
NC(=O)c1ccc(NC(=O)COC(=O)CCCc2c[nH]c3ccccc23)cc1	10.3*	-1.1	-1.7	i	6.6
Cc1noc(C)c1COC(=O)CCc1nc2ccccc2c(=O)[nH]1	21.5*	-7.8	-2.0	i	1.3
N/C(=N\OC(=O)/C=C/c1ccccc1)c1cccnc1	20.3*	-7.0	2.0	i	2.7
CC1CC=C(O)C12OCC(C)(C)CO2 (stereo not given)	0.5	-3.6	0.0	i	-1.0
Cc1ccc(NC(=O)c2ccc(NCc3ccco3)c([N+](=O)[O-])c2)cc1Cl	15.0*	-11.9	28.7	i	2.5
O=C1C=C(c2cc(C(F)(F)F)cc(C(F)(F)F)c2)C[C@@H](c2ccc(Cl)cc2)C1	12.9*	25.8	7.6	i	1.4
CC(=O)Nc1ccc(C(=O)N/N=C/c2cccnc2)cc1	0.2	-9.1	-0.5	i	-4.0
COc1ccc(/C=N\NS(=O)(=O)c2ccc(Cl)cc2)cc1COc1ccccc1[N+](=O)[O-]	23.6*	23.9	-1.1	i	10.1
CCOC(=O)N1CCN(C(=O)CCNS(=O)(=O)c2ccccc2)CC1	0.8	-2.9	-0.4	i	-2.2
COc1ccc(Oc2ccc(NC(=O)c3ccccc3C)cc2)cc1	17.1*	27.2	7.8	i	1.4
COc1ccccc1CCn1cnc(-c2cccc(F)c2)c1C(C)C	x	x	x	x	0.4
Cc1ccc(S(=O)(=O)N2CCOCC2)cc1NC(=O)COC(=O)C1=COCCO1	0.9	-3.7	-0.4	i	-2.0
CC(C)C(=O)Nc1ccc(NC(=O)c2ccc(COc3ccccc3)cc2)cc1	16.3*	2.0	0.4	i	-2.0

Assay outcomes deposited in PubChem by several laboratories.
